Source: ChEMBL document CHEMBL4513216, “Probing the Open Global Health Chemical Diversity Library for Multistage-Active Starting Points for Next-Generation Antimalarials” (ACS Infect Dis, 2020)
Among all 69,000 compounds or so, about 8,600 (12%) showed an effect of 50% or more. For the sample, strong results were picked, then their nearest neighbours and some compounds at random.

What follows are compounds tested on Plasmodium berghei (assay: Screen against P. berghei liver stage (PbLuc), transformed with Luciferase, at 10uM). Conditions: tested at 10 uM.
Type: functional, HepG2

Compound | INHIBITION
CC[C@@H](C)[C@@H](N)C(=O)Nc1cccc(-c2cnc(N(C)C)nc2)c1 | 76.8%
O=C(Cc1ccccc1)N1CCC2(CCN2Cc2ccc(F)cc2)C1 (stereo not drawn) | 1.34%
Clc1ccccc1CN1CCc2nc(C3CCCCN3)ncc2C1 (stereo not drawn) | 43.2%
O=C(NC1CC1)c1cc(NC(=O)N2CCOCC2)ccc1Cl | 68.3%
c1ccc(-n2cc(CNCC3CCCN3c3cccnn3)nn2)cc1 (stereo not drawn) | 18.2%
COc1ccc(CN(C)[C@@H]2CN(C(=O)c3cncs3)C[C@H]2O)cc1 | 56.8%
Cc1nn(CC(C)C)c(N(C)C)c1CNCc1cccnc1N(C)C | 43.7%
Cc1cc(NCCSc2nccn2C)n2nc(C)c(C)c2n1 | 24.7%
COc1cccc(CN(C)Cc2c(C)noc2C)c1OC | -6.61%
Cc1oc(-c2ccsc2)nc1CN1CC[C@@H]2CCCC[C@H]2C1 | 28.4%
COCCN1CCc2cc(C(=O)O)c(NCC3CC3)nc2CC1 | -17.2%
CCOC(C)c1noc(CN2CCN(c3ccncc3)CC2)n1 (stereo not drawn) | 81%
c1ccc(NCc2cn3c(n2)CN(Cc2cccnc2)CC3)nc1 | 38.7%
COCC(=O)N[C@H]1C[C@@H](C(=O)NCCc2cccc(Cl)c2)N(C)C1 | 31.1%
Cc1ncc(C(=O)OCC2CCN(c3ccccc3)C2)s1 (stereo not drawn) | 58.5%
CC(C)NC(=O)N1CCCC2(CCN(c3ccccc3)C2=O)C1 (stereo not drawn) | -20.8%
c1cc(-c2cnccn2)cc(-c2ccn(CCN3CCCCC3)n2)c1 | 5.38%

Compound | INHIBITION
Cc1cnn(CCNCC(O)COc2cccc(C(F)(F)F)c2)c1 (stereo not drawn) | 37.4%
CCCC(=O)n1ccn(S(=O)(=O)c2ccc(C)cc2)c1=O | 5.18%
O=C1[C@@H]2CC[C@@H](CN(Cc3nnc(C4CC4)o3)C2)N1Cc1cscn1 | -28.4%
Cc1nc(NCc2ccccn2)c2c(n1)c(C)nn2C | 57.4%
O=C(C1CC1)N1Cc2[nH]nc(COCc3cccnc3)c2C1 | 11.6%
CC(C)N(C)Cc1cn2c(n1)CN(Cc1ccsc1)CC2 | -14.9%
Cc1nc(NCC2CC2)nc2c1COCC21CCN(C(=O)NC(C)C)C1 (stereo not drawn) | 29.9%
Cc1cc(C(=O)NCC(C)N2CCc3ccccc32)no1 (stereo not drawn) | 21.8%
Cc1nc(CC(=O)N2CCCC2c2nc(-c3ccccc3)no2)cs1 (stereo not drawn) | 38.2%
CCn1cc(CN2C[C@@H]3CC[C@H]2CN(C(=O)C2CCC2)C3)cn1 | 4.15%
O=S(=O)(CC1CCCCO1)Nc1cc(F)ccc1-n1cccn1 (stereo not drawn) | 25.7%
c1ccc(CN2CCC3(CC2)CC(Nc2nccs2)CO3)nc1 (stereo not drawn) | 53.2%
COCCCN(Cc1cnc(C2CCCCC2)nc1)C1CCN(C)CC1 | 49.4%
O=C(CCc1nc2cc(Br)cnc2[nH]1)NCCN1CCOCC1 | -7.28%
COc1ccc(F)c(-c2ccnc(N)c2)c1 | 1.95%
O=C(O)CSc1nccc(-c2ccc3c(c2)OCO3)n1 | 8.51%
